Data published in PubChem BioAssay (NCATS).
Results filed as inconclusive are left out. Entries that show only a call come without a potency. Activity calls are given as the source filed them. Calls come from the whole dose curve.

Assays:
[1] = Primary qHTS for Huh7 cytotoxicity: counterscreen for inhibitors of MERS-S pseudotyped particle cell entry (AID 1479147)
[2] = Primary qHTS for Vero E6 cytotoxicity: counterscreen for inhibitors of SARS-S pseudo-typed particle cell entry (AID 1479150)
[3] = Primary qHTS for inhibitors of MERS-S pseudo-typed particle cell entry (AID 1479149); note: potency is the fitted concentration of half-maximal effect; nearly all actives have a fitted effect of over 60% in size

Structure (SMILES)	Potency [1]	Potency [2]	Potency [3]
CN(C)CCCN1c2ccccc2Sc2ccccc21	inactive	inactive	–
O=C(c1ccc(F)cc1)C1CCN(CCn2c(=O)[nH]c3ccccc3c2=O)CC1	inactive	inactive	–
C=C1C[C@H]2[C@@H]3C=C(C)C4=CC(=O)CC[C@]4(C)[C@H]3CC[C@]2(C)[C@@]1(OC(C)=O)C(C)=O	inactive	inactive	–
CCCN(CCC)C(=O)C(CCC(=O)OCCCN1CCN(CCOC(=O)Cc2c(C)n(C(=O)c3ccc(Cl)cc3)c3ccc(OC)cc23)CC1)NC(=O)c1ccccc1 (stereo unspecified)	inactive	inactive	–
COc1cc(N)c(Cl)cc1C(=O)NC1CCN(CCCOc2ccc(F)cc2)CC1OC (stereo unspecified)	–	inactive	–
O=C1NC2CCCCN2C12CCN(CCCN1c3ccccc3CCc3ccc(Cl)cc31)CC2 (stereo unspecified)	–	inactive	12.6 µM (active)
